# Screening data (PubChem BioAssay)
# Shown are actives, neighbours in structure and some others; about 16% of the full set was active somewhere.
# TDP1 cell noCPT: qHTS for Inhibitors of human tyrosyl-DNA phosphodiesterase 1 (TDP1): qHTS in cells in absence of CPT | DT40 Tdp1-/- hTDP1 cells, no CPT, ATP luminescence, 48 h | Potency, µM (doses to about 46.2 µM), for the others: top-dose activity change, negative = growth inhibition, actives largely listed as inhibitors | 420,000 compounds, 15% hits; also: potency is read from the fitted curve at half-maximal effect; % is scaled to controls: 0 for no effect and ±100 for the full control effect; nearly all actives have a fitted effect of over 55% in size
#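 A cellular qHTS used chicken DT40 cells lacking endogenous Tdp1 but carrying stably transfected human TDP1. Compounds were applied without camptothecin, and cell growth kinetics were judged by ATP-dependent luminescence after ≥48 hr.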
# miR-21 reporter: qHTS Assay for Modulators of miRNAs and/orActivators of miR-21; HeLa miR-21 FLuc reporter, luciferase, 48 h; Potency, µM (series often up to 38.3 µM), for inactives: at the top dose activity change, positive = activation, most hits filed as activators; 340,000 tested, under 10 active;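 also: % of control where 0% means no effect; miR-21 action dims this reporter so a rising signal means less miR-21 action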
#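 Luminescence from a firefly luciferase reporter carrying a miR-21 binding site downstream, stably expressed under a CMV promoter in HeLa cells that make miR-21 endogenously, reports miRNA modulation after 48 h compound exposure up to approximately 40uM final.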
# TDP1 block: qHTS Assay for Inhibitors of Tyrosyl-DNA Phosphodiesterase (TDP1). Potency, µM (top dose mostly 130 µM), inactives show at the top dose activity change, negative = inhibition, usual class: inhibitors. AID 485290, 2010. recombinant TDP1, AlphaScreen DNA substrate cleavage. 350,000 compounds, 0.28% hits. Tyrosyl-DNA phosphodiesterase 1 (Homo sapiens), Q9NUW8; also: potency is read from the fitted curve at half-maximal effect; % is scaled to controls: 0 for no effect and ±100 for the full control effect; nearly all actives have a fitted effect of over 40% in size
# Target sequence (Q9NUW8 whole entry, looked up): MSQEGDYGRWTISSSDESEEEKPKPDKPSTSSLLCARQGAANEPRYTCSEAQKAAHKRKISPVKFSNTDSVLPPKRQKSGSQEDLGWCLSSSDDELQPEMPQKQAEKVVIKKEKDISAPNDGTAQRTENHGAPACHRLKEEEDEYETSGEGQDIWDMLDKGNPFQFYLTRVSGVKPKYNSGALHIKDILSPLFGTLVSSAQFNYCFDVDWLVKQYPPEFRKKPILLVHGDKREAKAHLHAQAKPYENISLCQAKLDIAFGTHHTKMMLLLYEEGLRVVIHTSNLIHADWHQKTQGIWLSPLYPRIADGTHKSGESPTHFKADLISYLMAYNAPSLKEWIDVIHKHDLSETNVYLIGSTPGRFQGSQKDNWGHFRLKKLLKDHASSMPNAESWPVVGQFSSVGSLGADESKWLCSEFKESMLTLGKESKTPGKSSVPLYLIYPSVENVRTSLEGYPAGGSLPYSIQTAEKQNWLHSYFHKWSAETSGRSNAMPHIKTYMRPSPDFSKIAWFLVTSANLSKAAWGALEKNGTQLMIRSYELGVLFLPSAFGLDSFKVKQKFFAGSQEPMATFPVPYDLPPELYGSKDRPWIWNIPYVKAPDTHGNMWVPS
#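 AlphaScreen read-out: signal falls as enzyme removes the 3' tyrosine-FITC from a 5'-biotinylated DNA oligo (15 nM, 5 min, RT). Enzyme was E. coli-made recombinant Tdp1 at 1 nM, exposed to compound for 15 min beforehand; beads 10 ug/ml, 10 min.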
# DT40 TDP1 CPT: qHTS for Inhibitors of human tyrosyl-DNA phosphodiesterase 1 (TDP1): qHTS in cells in presence of CPT; chicken DT40 Tdp1-/-;hTDP1 cells + 20 nM CPT, ATP luminescence, 48 h; Potency, µM (top dose mostly 46.2 µM), inactives show top-dose activity change, negative = growth inhibition, actives largely listed as inhibitors; 420,000 compounds, 12% hits; also: potency is read from the fitted curve at half-maximal effect; % is scaled to controls: 0 for no effect and ±100 for the full control effect; nearly all actives have a fitted effect of over 55% in size
#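 Cell growth measured by CellTiter-Glo luminescence after a minimum 48 h, 37 C compound exposure with 20 nM CPT in Tdp1-knockout DT40 cells stably expressing hTDP1, seeded 400/well; qHTS titration format.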
# uPA generation: qHTS for Inhibitors of Cell Surface uPA Generation; cell surface uPA generation assay, qHTS; Potency, µM (highest dose often 38.3 µM), inactives show at the top dose activity change, negative = inhibition, actives largely listed as inhibitors; 330,000 compounds, 0.31% hits; active = well fitted inhibition curve with a large enough effect; inconclusive = small, poorly fitted or top-dose-only effect; inactive = no such curve, though single readings can be large or run the other way; tested in mouse RAW 264.7 cells; also: potency is read from the fitted curve at half-maximal effect; % is scaled to controls: 0 for no effect and ±100 for the full control effect; nearly all actives have a fitted effect of over 55% in size
# Active calls of the source: *; ? = inconclusive; / = no result given; ! = not confirmed by another sample; [ ] = dose if it differs, or a comment. Unless noted, calls follow the shape of the dose curve; as a rule, active = well fitted curve in the direction sought with a large enough effect; inconclusive = small, poorly fitted or top-dose-only effect, or another doubt; inactive = no such curve, though single readings can be large; an effect the other way counts as inactive or inconclusive.
SMILES,TDP1 cell noCPT,miR-21 reporter,TDP1 block,DT40 TDP1 CPT,uPA generation
COc1ccc(C2/C=C\CN(C(=O)CC(C)(C)C)CC(=O)N2Cc2ccc(F)cc2)cc1 (configuration not stated),?,2%,4%,?,-3%
Cn1nnnc1SCCCNCc1cccc(OCc2ccccc2)c1,?,-9%,-1%,?,/
COc1cc(-c2coc3c(C(=O)NCc4ccc(N(C)C)cc4)cccc23)ccc1O,?,/,/,16µM*,/
CCCCCCSc1ccc(-c2nc3ccc(C)cn3c2NCc2ccccc2)cc1,16µM*!,/,1%,23µM*!,4%
O=C1C(Cl)=C(NCCc2ccccc2)C(=O)c2ccccc21,1.5µM*,/,/,0.82µM*,-9%
CC(CC(=O)O)Nc1ccccc1O (configuration not stated),?,-1%,/,21µM*,2%
Clc1cccc(Cn2ncc3ccccc32)c1,-15%,-10%,/,-16%,-3%
Cc1cc(=O)n(CC(=O)N2CCN(c3ccc(F)cc3)CC2)c2c1c(C)nn2C,21µM*,29%,7%,18µM*,/
Cc1cc(N2CCCCC2)nc(N2CCCCC2)n1,?,1%,1%,?,5%
Cc1ccc(Nc2cc(-c3ccccc3)nc(C)n2)cc1,26µM*,-54%,5%,?,/
CC(=O)OCc1c(C(F)(F)F)nn(C)c1SCc1ccc(Cl)cc1,-26%,-3%,7%,0%,10%
CC1=C(C(=O)N(C(C)C)C(C)C)CC(CC(=O)NC2CCCCC2)C(=O)N1CCCN1CCCC1=O (configuration not stated),-6%,/,/,-4%,/
Oc1ccc2ccccc2c1C=Nc1ccccc1-c1nc2ccccc2[nH]1,16µM*,-7%,8%,?,-11%
O=C(N/N=C/c1ccc2c(c1)OCO2)c1cccnc1,-21%,-21%,-1%,-22%,3%
COc1ccc(Cl)cc1NC(=S)N1CCCCCC1,?,-2%,2%[56.1 µM],-25%,-25%
O=C(Cc1ccccc1)Nc1cc([N+](=O)[O-])ccc1N1CCOCC1,-12%,0%,5%,-20%,8%
COC(=O)c1ccccc1OCCOCCOc1cccc2ccc(C)nc12,23µM*,-2%,-6%,?,2%
COc1ccc(OCCN2CCC(C(=O)NC(c3ccc(C)cc3)c3ccccn3)CC2)cc1 (configuration not stated),-15%,/,/,-28%,/
COCCCNC(=O)Cn1c(=O)n(CCCCCC(=O)Nc2ccccc2)c(=O)c2sccc21,-13%,-11%,-1%,-14%,3%
Cc1ccc(S(=O)(=O)Nc2ccc(N3CCOCC3)cc2)cc1[N+](=O)[O-],-25%,3%,0%,-8%,-2%
CC(OC(=O)c1cc2sccc2n1C)C(=O)NCCc1ccccc1 (configuration not stated),18µM*,12%,-1%,15µM*,5%
Cc1cccc(N(C)C(=O)C2CCC(CNS(=O)(=O)c3cccc4nsnc34)CC2)c1 (configuration not stated),-29%,9%,5%,?,/
O=C(CSc1nc2c([nH]c3ccccc32)c(=O)n1-c1ccccc1F)NCC1CCCO1 (configuration not stated),-16%,1%,5%,?,10%
COc1ccc(Nc2cc(C)nc3c(C)cccc23)cc1OC,-42%,18%,/,-24%,-6%
COc1cccc(C(=O)CSc2nnc(-c3cc(OC)c(OC)c(OC)c3)o2)c1,21µM*,4%,8%,?,4%
SMILES,TDP1 cell noCPT,miR-21 reporter,TDP1 block,DT40 TDP1 CPT,uPA generation
CNC(=O)CSc1cn(CC(=O)N2CCCCCC2)c2ccccc12,-15%,22%,5%,-16%,/
CC(C)CN1CCC(=O)N(CCSc2ccc(Br)cc2)CC1,?,9%,6%,21µM*,-4%
O=C(NC(=S)Nc1cccc(Cl)c1N1CCCCC1)c1ccc2c(c1)OCCO2,?,-24%,0%,3.3µM*,2%
COc1cc(/C=N/N2CCN(C3c4ccccc4-c4ccccc43)CC2)cc(OC)c1OC,15µM*,-2%,3%,16µM*,-3%
O=C(c1ccc(F)cc1)N1CCN(c2ccccn2)CC1,-4%,-2%,/,0%,-3%
COc1ccc(/C=N/c2c(-c3ccc(OC)cc3)nc3n2CCS3)cc1,16µM*,-25%,-2%,?,-27%
CCOc1ccc(NC(=O)Nc2nnc(N3CCCCC3C)s2)cc1 (configuration not stated),23µM*,17%,9%,23µM*,/
O=C(CSc1cn(CCNC(=O)c2cccs2)c2ccccc12)NC1CCCC1,16µM*,7%,3%,16µM*,0%
CN(C)CC/C=C1/c2ccc(F)cc2Sc2ccc(Cl)cc21,16µM*,/,/,?,4%
NC(=O)c1ccc[n+](Cc2ccccc2)c1,-2%,-4%,5%,-5%,1%
CCc1ccc(NC(=O)NCC2CCN(c3ccc(OC)cc3)C2)cc1 (configuration not stated),-23%,1%,2%,9.2µM*,1%
O=C1c2ccccc2C(=O)c2c1cccc2-n1nnc2ccccc21,-3%,-1%,/,12%,-3%
Cc1ccc2nc(SCC(=O)NC3CCCc4ccccc43)[nH]c2c1 (configuration not stated),16µM*,25%,1%,21µM*,-12%
CN(C(=O)C1CCC(CNS(=O)(=O)c2cccc3cccnc23)CC1)C1CCCCC1 (configuration not stated),15µM*,3%,1%,?,1%
CC(C)c1ccc(C2CC(=O)Nc3cc4c(cc32)OCCO4)cc1 (configuration not stated),29µM*,23%,-4%[12.3 µM],?,/
COc1ccc(OCc2ccc(-c3nc(C#N)c(N4CCC(C(N)=O)CC4)o3)o2)cc1,?,2%,3%,?,/
CN1CCN(c2ccccc2NC(=O)c2ccc(-c3ccc(Cl)cc3Cl)o2)CC1,23µM*,17%,12%,21µM*,/
O=C(Nc1ccc(OC(F)(F)F)cc1)c1cc2ccccn2n1,?,-5%,3%,-29%,/
Cc1cc(N2CCCCC2)nc2ccc(NC(=O)/C=C/c3ccccc3OC(C)C)cc12,10µM*,-14%,6%,7.3µM*,/
COc1ccc(-c2csc(Nc3cccc(C)n3)n2)cc1C,?,-48%,/,-9%,-2%
